Data on ten compounds can be found in PubChem BioAssay (NCI).

Several values for one entry are separate records, joined by “and”; a condition that tells them apart may be missing. Equal entries are not always repeated. About 83,000 compounds went through this panel and 20% of them were active in at least one assay; those are over-represented in the sample as a whole.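 How to read the values: 0–100, growth inhibition (40 = 60% inhibited); 0, no net growth; -100 to 0, cell death (-40 = 40% of starting cells died; -100 = all dead).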 Activity calls are given as the source filed them. The calls were made as follows: active = growth percent below 10; inactive = the rest.

This test has as its system TK-10 renal. Kind of test: NCI-60 one-dose screen, 48 h (100 = growth as untreated, 0 = no growth, -100 = all killed). Particulars: 10 µM unless noted.
Consider `C=C1C(=O)OC2/C=C(\CO)C(OC(C)=O)CC(O)/C(C)=C/C(OC(=O)C(C)CC)C12` (stereo not given), for which the growth is -36.1% [100 µM] (active) and -92% [100 µM] (active).

In the case of `Nc1cc2c3c(cccc3c1)C(=O)N(c1ccc(OCCN3CCCCC3)cc1)C2=O`, the growth was -13.5% [100 µM] (active) and -100% [100 µM] (active).

In the case of `NNC1=N/C(=C\c2ccco2)C(Cl)=N1`, the growth is 67% [100 µM] (inactive) and 2.87% [100 µM] (active).

`N#CC1C(=O)N(c2ccccc2)NC12OC(=O)c1ccncc12` (stereo not given): the growth is 88.7% [20 µM] (inactive) and 4.38% [20 µM] (active).

For `NC(=O)c1[nH]cnc1/N=N/SCC(N)C(=O)O` (stereo not given), the growth is 9.64% [100 µM] (active) and 8.09% [100 µM] (active).

For the compound `CCOC(=O)CCCOc1cc(-c2ccccc2F)nc2cc3c(cc12)OCO3`, the growth was 58.8% [100 µM] (inactive) and 0% [100 µM] (active).

`CC#CC#C/C=C1\C=CC2(OC=CC2OC(C)=O)O1` (stereo not given): the growth was -20.2% [100 µM] (active) and -81% [100 µM] (active).

`COC(=O)c1ccc(CCc2cc(O)c(Br)cc2O)cc1`: the growth is -97.6% [100 µM] (active) and -100% [100 µM] (active).

In the case of `COc1ccc(C2=C(N)c3ccccc3C2=O)cc1`, the growth is 79.7% [100 µM] (inactive) and -100% [100 µM] (active).

Regarding `Cc1ccnc2[nH]c(-c3ccc(F)cc3)cc(=O)c12`, the growth is 66.3% [100 µM] (inactive) and 16.9% [100 µM] (inactive).
